# Most compounds without a hit are left out; they make up all but 4.1% or so of the library.
# TROY NFkB inh: blocks TROY-dependent signaling in reporter cells. Q293 LMP1-TROYcd NF-kB luciferase reporter, 4 h. inhibition, % at 10 µM. actives 0.98% (n = 360,000);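 active = compounds whose plate-normalised and pattern-corrected inhibition of the luciferase reporter signal at the single screening dose is 50% or more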
# Shn3 3UTR inh: reduces Shn3 3'UTR luciferase signal in osteoblasts; AID 588674; inhibition, % at 12.5 µM; Clone20 osteoblast Shn3 3'UTR firefly luciferase, 24 h; actives 0.52% (n = 360,000);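 active = mean inhibition of at least 75% with every replicate also reaching 75%; inconclusive = mean inhibition at least 75% but some replicate below; inactive = mean inhibition below 75%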
# EBV LMP1 NFkB: Epstein-Barr LMP1 NF-kappaB reporter inhibition; LMP1-induced NF-kappaB luciferase reporter cells, luminescence; inhibition, % at 12.5 µM; actives 0.69% (n = 350,000); AID 504558; in the data active = inhibition above about 41%; inconclusive = no clear call, values can overlap the other calls
# TWEAK Fn14 block: blocks TWEAK-Fn14 interaction in a reporter cell assay | TWEAK-stimulated Fn14 reporter cells, luciferase luminescence, 8 h | inhibition, % at 10 µM | actives 2% (n = 360,000); in the data active = inhibition above about 50%
# Peg3 prom inh: inhibitors of Peg3 promoter; HeLa PEG-Prom luciferase reporter, luminescence, overnight; actives 1.7% (n = 360,000); inhibition, % at 20 µM;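 active = inhibition of at least 50% at 20 µM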
# MITF TRPM1 inh: inhibitors of MITF-driven TRPM1 promoter in melanoma cells; SK-MEL-5 TRPM1 promoter luciferase, 24 h; inhibition, % at 12.5 µM; actives 0.83% (n = 330,000);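 active = mean inhibition across replicates of 60% or more, whatever share of single replicates reaches that level; inconclusive = some that reach 60%, reason not given; inactive = mean inhibition across replicates below 60%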
# Hits are given with their value; – = inactive; ? = inconclusive; · = not tested or not shown.
SMILES,TROY NFkB inh,Shn3 3UTR inh,EBV LMP1 NFkB,TWEAK Fn14 block,Peg3 prom inh,MITF TRPM1 inh
Cc1ccc2cc(C#N)c(N3CCCN(C(=S)NCCCN(C)C)CC3)nc2c1,–,–,–,–,–,–
O=C(COC(=O)c1ccc2c(c1)OCCO2)Nc1cccc(S(=O)(=O)N2CCOCC2)c1,56,–,–,–,–,–
COc1ccc(N(Cc2cc3ccccc3[nH]c2=O)S(=O)(=O)c2ccc(OC)cc2)cc1,–,–,–,–,–,–
CCOc1ccc(CCN2C(=O)c3ccc(C(=O)O)cc3C2=O)cc1OCC,–,–,–,–,–,–
COc1ccc(/C=C/CN2CCN(Cc3ccc(F)cc3)C(CCO)C2)cc1 (stereo not drawn),–,–,–,–,–,–
COc1ccc(C(=O)NCC(c2ccccc2)N2CCCC2)cc1S(=O)(=O)N1CCOCC1 (stereo not drawn),–,–,–,–,–,–
O=C(NCC1(O)CCCCC1)C1CCC(=O)N(Cc2cccc(C(F)(F)F)c2)C1 (stereo not drawn),–,–,–,–,–,–
CC(C)N(C(=O)[C@H]1C[C@H](CC(=O)NCCCN(C)C)C(=O)N2CCc3c([nH]c4ccc(Cl)cc34)[C@]12C)C(C)C,–,–,–,–,–,–
CN(Cc1ccc(F)cc1)C(=O)C(Cc1ccccc1)NC(=O)c1ccccc1 (stereo not drawn),–,–,–,–,–,–
CCN(CC)C(=O)c1oc2ccc(S(=O)(=O)N3CC(C)CC(C)C3)cc2c1C (stereo not drawn),–,90.6,–,–,–,–
Cc1cccc(NS(=O)(=O)c2cc(C(=O)OC(C)C(=O)NCc3ccc4c(c3)OCO4)ccc2C)c1 (stereo not drawn),–,–,–,53,–,–
CCc1nc(Nc2cccc(O)c2)c2oc3ccccc3c2n1,76,–,–,70,57,–
CCOc1cccc(C(=O)Nc2cccc(-c3nnc(-c4ccccc4)o3)c2)c1,–,–,–,–,75.8,–
CCOc1ccccc1NC(=O)CSc1nc2cc(O)ccc2c(=O)n1-c1ccc(OC)c(OC)c1,–,–,–,–,–,–
CCN1CCN(c2cc(C)c3cc(NC(=S)N4CCN(c5ccc(F)cc5)CC4)ccc3n2)CC1,–,–,–,–,88,85
CCc1nnc(NC(=O)c2ccc(COc3ccc(C)cc3)o2)s1,–,–,–,–,–,–
CCn1c(/C=C/N(C)c2ccccc2)[n+](CC)c2ccc(Cl)cc21,–,–,–,–,–,65
COc1ccccc1OCCNC(=O)C1CC(=O)N(c2cccc(SC)c2)C1 (stereo not drawn),–,–,–,–,–,–
Cc1ccccc1-c1nc(C(=O)NCC2CCCO2)cc2c1[nH]c1ccccc12 (stereo not drawn),–,–,–,54.3,–,–
CCOc1ccccc1NC(=O)c1cc(C(=O)c2cc(Br)ccc2O)coc1=N,59.4,–,–,–,–,–
O=c1[nH][nH]c(C(F)(F)F)c1C=Nc1ccccc1Cl,–,–,–,–,–,–
COC(=O)C1=C(C)N(Cc2ccccc2)C(=NCc2cc(OC)c(OC)c(OC)c2)N[C@H]1c1cccc(F)c1,–,–,–,–,–,–
Cc1nn(Cc2ccc(Cl)cc2)c(C)c1NC(=O)CSc1nc2c(c(C(F)(F)F)n1)CCc1ccccc1-2,–,–,–,–,–,–
COc1ccccc1-c1csc(C(O)(c2ccccc2)C(F)(F)F)n1 (stereo not drawn),–,–,·,–,–,·
Cc1ccc(SCC(=O)OCC(=O)N(C)C2CCS(=O)(=O)C2)cc1C (stereo not drawn),–,–,–,–,–,–
SMILES,TROY NFkB inh,Shn3 3UTR inh,EBV LMP1 NFkB,TWEAK Fn14 block,Peg3 prom inh,MITF TRPM1 inh
COc1ccccc1N1CCN(c2ccc([N+](=O)[O-])cc2Cl)CC1,–,–,–,–,–,–
O=C(Cc1ccccc1)NNc1ccc2ccccc2c1,50.7,–,–,–,–,–
COc1cc(/C=N/N2C(C)CCCC2C)cc(Br)c1O (stereo not drawn),–,–,–,–,–,–
Cc1ccc(-c2nc(CS(=O)(=O)CC(=O)NCCN3CCCC3)c(C)o2)cc1,–,–,–,–,–,–
CCOC(=O)Cc1csc(Nc2ccc(Cl)cc2)n1,–,–,–,–,–,–
Cc1cc2c(cc1C)N(C(=O)CCl)CCN2C(=O)CCl,–,–,–,–,109,94
Clc1ccc(-c2cn3nc4c(nc3n2)CCCC4)cc1,–,–,50,–,–,–
O=C(CC(C(=O)O)P(=O)(c1ccccc1)c1ccccc1)c1ccccc1 (stereo not drawn),–,–,–,–,–,–
Cc1cc(N2CCN(c3ccc(C(F)(F)F)cc3[N+](=O)[O-])CC2)c2ccccc2n1,–,–,–,–,–,–
CCC(=O)N1CCC1(C)C(=O)Nc1cc(OC)ccc1OC (stereo not drawn),–,–,·,–,–,·
CCOc1ccc(C2NC(=O)NC(C)=C2C(=O)OCc2ccccc2)cc1 (stereo not drawn),–,–,–,–,–,–
COCCn1c(C)cc(C(=O)COC(=O)c2n[nH]c3ccccc23)c1C,54,–,55,86,–,–
C1=C(CCNc2ncnc3c2[nH]c2ccccc23)CCCC1,–,–,–,69,–,–
N#CC1=C(N)OC2=C(C(=O)CCC2)[C@]12C(=O)N(CC(N)=O)c1ccccc12,–,–,–,–,–,–
COc1ccc(Cc2nc(-c3ccncc3)no2)cc1,50,–,–,–,–,–
CCc1cc2c(=O)[nH]c(-c3ccccn3)nc2s1,–,–,–,–,96,–
C=CCN1C(=O)c2ccc(C(=O)N(C)CC(=O)Nc3ccccc3Br)cc2C1=O,–,–,–,–,–,–
CC(C)c1ccc(/C=N/NC(=O)c2ccc(-n3cnnn3)cc2)cc1,–,–,–,64.8,–,–
CCc1ccc(OCC(=O)NC(NC(=S)Nc2ccccc2)C(Cl)(Cl)Cl)cc1 (stereo not drawn),53,–,–,74,–,–
Cc1ccc(S(=O)(=O)N2[C@@H](c3ccc(Cl)c(Cl)c3)C(C(=O)O)=C[C@H]2CC2CCCC2)cc1,67,–,–,–,–,–
COCCSc1nnc(NS(=O)(=O)c2ccccc2)s1,–,–,–,–,–,–
COc1ccc(C2CC(=O)N(C)c3ccccc3S2)cc1 (stereo not drawn),57,–,–,70,–,–
Cc1csc(N/N=C/c2ccccc2F)n1,–,–,86.9,–,–,–
CC(C)c1c(C(=O)N/N=C/c2ccc3c(c2)OCO3)nnn1-c1nonc1N,–,–,–,–,–,–
CC(C)(C)NC(=O)CN(C(=O)C1CSC(=O)C1)c1ccc2c(c1)OCCO2 (stereo not drawn),54,–,–,61,–,–
SMILES,TROY NFkB inh,Shn3 3UTR inh,EBV LMP1 NFkB,TWEAK Fn14 block,Peg3 prom inh,MITF TRPM1 inh
O=C(Nc1ccc(Cl)cc1)Nc1cccc2nsnc12,–,–,–,56,–,–
CCC(CC)COC(=O)C1=C(C)NC(=O)NC1c1cc(OC)ccc1OC (stereo not drawn),–,–,–,104.4,–,–
O=C(CCS(=O)(=O)c1cccc2nonc12)Nc1ccc(Br)cc1,–,–,–,–,–,–
Cc1cc(C)nc(SCC(=O)NC(=O)c2ccccc2O)n1,–,–,–,–,–,–
O=C(Nc1ccc(N2CCN(C(=O)c3ccco3)CC2)c(Cl)c1)c1cc2ccccc2o1,72.0,89.6,–,97.4,100.2,70.3
O=C(c1ccccc1)c1c[nH]c(C(=O)C(Cl)(Cl)Cl)c1,–,–,–,–,–,–
C#CCOCCOCCOCCNc1nc(N2CCN(C(=O)Cn3cc(CC(C)O)nn3)CC2)nc(N2CCN(C(=O)[C@H]([C@@H](C)CC)n3cc(CCCCN)nn3)CC2)n1 (stereo partly drawn),–,–,–,–,–,–
COc1ccc(C(=O)CC(Nc2ccc([N+](=O)[O-])cc2)c2ccc(Cl)cc2)cc1 (stereo not drawn),–,–,–,53,–,–
CCOc1ccc(N(C)S(=O)(=O)c2cc(-c3cc(C)no3)ccc2C)cc1,–,–,–,–,–,–
